High-throughput results: PubChem BioAssay, National Center for Advancing Translational Sciences (NCATS)
SW480 rereplic – inducers of DNA re-replication in SW480 colon cancer cells. SW480 DNA re-replication, Hoechst DNA content imaging, 48 h. Potency, µM (titrated, usually from 46.1 µM), for inactives: at the highest dose re-replication activation, hits mostly activators. actives 1.8% (n = 340,000). AID 624297; also: % of control where 0% means no effect; nearly all actives have a fitted effect of over 55% in size
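Image-based read-out: total Hoechst fluorescence of nuclei (405 nm excitation, 500-530 nm emission), with hits raising the fraction of high-intensity nuclei. SW480 colon cells incubated 48 hr with compounds at 37 C.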
TSG101-PTAP inh – blocks PTAP/TSG101 interaction to inhibit HIV-1 budding | Q99816 | Fluorescence polarization, FITC-PTAP peptide / Tsg101 binding | Potency, µM (highest dose often 115 µM), for the others: at the top dose activity change, negative = inhibition, hits mostly inhibitors | 340,000 tested, under 10 active; active = well fitted inhibition curve with a large enough effect in the main read-out, with a control signal flat, not every such curve was filed as active; inconclusive = small, poorly fitted or top-dose-only effect, or effect the other way, or a change in a side signal; inactive = no such curve, though single readings can be large or run the other way; also: % of control where 0% means no effect
Target sequence (Q99816 whole entry, looked up): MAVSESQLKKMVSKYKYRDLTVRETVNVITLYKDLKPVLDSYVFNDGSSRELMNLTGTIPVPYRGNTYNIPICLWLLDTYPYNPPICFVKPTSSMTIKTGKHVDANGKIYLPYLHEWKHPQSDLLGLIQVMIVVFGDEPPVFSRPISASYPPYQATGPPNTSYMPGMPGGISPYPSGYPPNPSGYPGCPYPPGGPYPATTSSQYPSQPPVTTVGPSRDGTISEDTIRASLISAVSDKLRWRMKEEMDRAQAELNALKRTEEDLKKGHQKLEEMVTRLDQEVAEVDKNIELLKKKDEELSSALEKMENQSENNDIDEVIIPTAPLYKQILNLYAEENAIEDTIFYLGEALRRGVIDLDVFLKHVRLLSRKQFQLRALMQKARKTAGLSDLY
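Fluorescence anisotropy tracks displacement of a FITC-tagged PTAP peptide (50 nM) from the Tsg101 binding domain (10 uM), following a 20 min room-temperature incubation at pH 7.5.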
RGS4 inhibitor – human RGS4 inhibition; P49798; Transcreener GDP fluorescence polarization, RGS4-accelerated GTP hydrolysis; Potency, µM (highest dose often 114 µM), inactives show top-dose activity change, negative = inhibition, most hits filed as inhibitors; actives 0.039% (n = 390,000); AID 504845; also: % is scaled to controls: 0 for no effect and ±100 for the full control effect; nearly all actives have a fitted effect of over 75% in size
Target sequence (P49798 whole entry, looked up): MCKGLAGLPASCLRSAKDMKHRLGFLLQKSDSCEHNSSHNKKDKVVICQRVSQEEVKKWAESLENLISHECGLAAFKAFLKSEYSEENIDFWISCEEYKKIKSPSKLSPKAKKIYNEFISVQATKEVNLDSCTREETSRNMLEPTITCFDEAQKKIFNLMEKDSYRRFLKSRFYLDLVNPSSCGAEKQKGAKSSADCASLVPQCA
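MLSMR compounds (23 nl, pin-transferred) preincubated 10 min at room temperature with a 500nM (2x) first reagent, then RGS4 at 900nM (2x) plus Transcreener GDP mix added; fluorescence polarization (620/688 nm) read before and after 90 min at 30 °C.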
KB-V1 cytotox – kills drug-selected multidrug resistant KB-V1 cells. KB-V1 MDR cells viability, CellTiter-Glo, 72 h. Potency, µM (titrated, usually from 46.1 µM), usual class: cytotoxic. actives 3.4% (n = 400,000); also: % is scaled to controls: 0 for no effect and ±100 for the full control effect; nearly all actives have a fitted effect of over 60% in size
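Cells of the MDR subline KB-V1 are plated, dosed with compound at multiple concentrations, and incubated 72 h at 37 degrees C; CellTiter-Glo is then added and luminescence read after 10 min.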
MCF10A rereplic – inducers of DNA re-replication in MCF 10A breast cells; MCF 10A DNA re-replication, Hoechst nuclear intensity, 48 h; Potency, µM (titrated, usually from 46.1 µM), for the others: at the top dose activity, positive = re-replication, actives largely listed as activators; actives 2.9% (n = 350,000); also: % of control where 0% means no effect; nearly all actives have a fitted effect of over 50% in size
KB-3-1 tox – kills parental KB-3-1 adenocarcinoma cells; actives 1.4% (n = 400,000); Potency, µM (top dose mostly 46.1 µM), usual class: cytotoxic; KB-3-1 viability, CellTiter-Glo ATP luminescence, 72 h; also: % is scaled to controls: 0 for no effect and ±100 for the full control effect; nearly all actives have a fitted effect of over 60% in size
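72 h, 37 °C compound treatment of KB-3-1 parental cells; CellTiter-Glo added, 10 min, luminescence read. Data corrected against DMSO-only plates and normalized before curve fitting.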
* marks the source's active call; other numbers are inactive results; i = inactive; ? = inconclusive; / = no result given; ! = a repeat was not active; [ ] = another dose, or the depositor's remark. A selection: hits, their analogues and other compounds. The true share with any hit is near 6.6%. Unless noted, calls follow the shape of the dose curve; as a rule, active = well fitted curve in the direction sought with a large enough effect; inconclusive = small, poorly fitted or top-dose-only effect, or another doubt; inactive = no such curve, though single readings can be large; an effect the other way counts as inactive or inconclusive. Potency is read from the fitted curve at half-maximal effect.

SMILES	SW480 rereplic	TSG101-PTAP inh	RGS4 inhibitor	KB-V1 cytotox	MCF10A rereplic	KB-3-1 tox
CCOCCCNC(=S)NC1CC2CCC(C1)N2Cc1ccccc1 (stereo not given)	-7%	1%	-7%	i	-4%	i
Cc1cccc(N(Cc2cc3ccccc3[nH]c2=O)C(=O)c2cccc(Cl)c2)c1	/	/	32%	i	/	i
COc1ccc(C(=O)Nc2ccc(Cl)c(S(=O)(=O)Nc3ccccc3OC)c2)cc1	3%	-6%	-2%	2.3µM*	9%	?
COC(=O)C1=C(N)Oc2cc(N(C)C)ccc2C1c1ccccc1OC (stereo not given)	12µM*	-8%	-25%	?	9.2µM*	i
Cc1c(C(=O)O)sc2nc(/C=C/c3cccc(O)c3)[nH]c(=O)c12	?	-5%	-8%[56.9 µM]	i	7.3µM*	i
Cc1ccccc1-n1c(C)nnc1SC(C)C(=O)NCc1ccco1 (stereo not given)	/	/	/	i	/	?
C=CCn1c(SCC(=O)c2[nH]c(C)c(C(=O)OCC)c2C)nc2scc(-c3ccc(OC)cc3)c2c1=O	?	-5%	7%	?	?	4.6µM*
c1cnc2ncc3sccc3c2c1	16µM*	-5%	-9%	i	-7%	i
Cc1ccc(S(=O)(=O)N(CC(=O)Nc2c(C)cccc2C)c2cccc(Cl)c2)cc1	/	/	3%	/	/	/
COc1ccc(NCc2cc3cc4c(cc3n(CC(=O)Nc3ccc(F)cc3)c2=O)OCCO4)cc1	/	/	-7%	i	/	i
Cc1cc(NC(=O)CSc2nc(C(C)(C)C)nc3ccccc23)no1	?	0%	13%	?	?	i
COc1ccccc1N1CCN(Cc2cc(Br)c(O)c3ncccc23)CC1	5.2µM*	-1%	-20%	?	?	?
COc1ccc(C(=O)NC2CCCCCCC2)cc1OC	-1%	-1%	-19%	?	3%	?
O=C(NCc1cccc(C(F)(F)F)c1)c1cccc(S(=O)(=O)NCc2ccccc2)c1	133%	-1%	-2%	18µM*	?	i
Cc1ccc(C(=O)CCC(=O)Nc2ccc(Cl)c(S(=O)(=O)Nc3cccc(Cl)c3)c2)cc1	-5%	1%	27%	16µM*	5%	i
CC(=O)c1c(C)[nH]c(C(=O)OCc2ccccc2F)c1C	-4%	0%	-10%	4.6µM*	-1%	i
CCOc1ccc2c(c1)c(=O)c(C(=O)c1ccc(CC)cc1)cn2CC(=O)Nc1cccc(Cl)c1	/	/	27%	i	/	i
CC1CCN(CC(=O)n2c3c(c4ccccc42)CCCC3)CC1	-2%	-4%	16%	i	3%	i
COc1ccc(S(=O)(=O)c2c(Nc3c(C)cccc3C)sc(C(=O)c3ccc4c(c3)OCO4)c2N)cc1	/	/	-6%	?	/	3.7µM*
Cc1cnc(NC(=O)c2nn(C)cc2[N+](=O)[O-])s1	3.7µM*	-1%	22%	?	4.1µM*	?
O=S1(=O)CCOC[C@H](c2ccccc2)N1Cc1ccc(Cl)c(Cl)c1	/	/	/	i	/	?
Cc1ccc2nc(-c3ccccc3)cc(C(=O)Nc3cccnc3)c2c1	-1%	0%	6%	2.9µM*	10%	i
COc1ccc(CN(C(=O)Cc2c[nH]c3ccccc23)C(C(=O)NC2CCCCC2)c2ccc(C)o2)cc1 (stereo not given)	12%	-1%	-25%	?	?	?
Cc1ccc(-c2c(C(=O)N(C)Cc3ccccc3)oc(=O)c3ccccc23)cc1	-4%	0%	-4%	4.6µM*!	?	18µM*!
CCOC(=O)c1c(NC(=O)CSc2cn(CCNC(=O)c3ccc(OC)c(OC)c3)c3ccccc23)sc2c1CCC2	/	/	?	i	/	i
SMILES	SW480 rereplic	TSG101-PTAP inh	RGS4 inhibitor	KB-V1 cytotox	MCF10A rereplic	KB-3-1 tox
CC(=O)Nc1ccc2nc(NC(=O)COc3ccccc3C)sc2c1	2%	-3%	-14%	i	1%	?
O=C(NCc1ccc(F)cc1)c1ccc2c(c1)nc1n2CCCCC1	/	/	20%	i	/	i
CCCN(Cc1cccs1)C(=O)Nc1cc(Cl)ccc1C	/	/	9%	i	/	i
CCOc1cc(CNC2CCCC2)ccc1OCc1ccccc1Cl	117%	-1%	22%	21µM*	?	?
C=CCSc1cc(C)nc2c(-c3ccccc3)cnn12	?	0%	-19%	8.2µM*	11%	?
CCC(=O)Nc1cc2c(cc1C(=O)CC)OCCO2	14%	11%	-7%	21µM*	-2%	i
Cc1ccc(Sc2ncccc2N)cc1	21µM*	-6%	?	i	?	i
Cc1ccc(C)c(N2CCN(C(=O)c3ccc4[nH]c(C)c(C)c4c3)CC2)c1	/	/	18%	?	/	?
CCCCNc1nc2ccccc2n1CC(=O)N1CCc2ccccc2C1	0%	0%	15%	10µM*	-2%	i
COc1cccc(OCCN2CCN(c3ncnc4c3cnn4-c3ccccc3)CC2)c1	21%	0%	36%	5.2µM*	18µM*	i
N=c1n(Cc2ccc(Cl)cc2)c2ccccc2n1CC(O)COc1ccccc1 (stereo not given)	?	-5%	-11%	?	?	?
CCOC(=O)c1c(-c2ccccc2)csc1NC(=S)NC	?	-6%	-28%[11.4 µM]	i	18µM*	i
O=C(c1cc(COc2ccc3ncccc3c2)on1)N1CCC(O)CC1	-6%	0%	-39%	i	-2%	?
Cc1ccc(C)c(OCc2nnc(N)s2)c1	0.73µM*	-8%	-7%	i	?	i
CCOc1cc(-c2nc3ccccc3s2)ccc1O	1.8µM*	-3%	5%	?	?	i
CCOc1ccccc1C(=O)N1CCC(c2nc3ccccc3o2)CC1	/	/	8%	/	/	/
CSc1nc(SCCO)c2sc3nc(-c4ccco4)c4c(c3c2n1)CC(C)(C)OC4	5%	-2%	-51%	i	13µM*	?
CCCC(=O)Nc1nc(C)c(-c2csc(Nc3ccc(Cl)cc3)n2)s1	1%	-3%	?	i	?	?
N#Cc1c(N2CCN(C(=O)c3ccccc3)CC2)nc(-c2ccccc2)c2c1CCCC2	4%	-4%	1%	?	?	?
CC(=O)N1N=C(c2ccc(Br)cc2)CC1c1ccc(Br)cc1 (stereo not given)	/	/	/	i	/	i
CCOc1ccc2nc(Nc3nc(CSc4nnnn4-c4ccccc4)cc(=O)[nH]3)nc(C)c2c1	-12%	-4%	10%	i	15%	i
Cc1nc(CC(=O)c2c(C)cc(O)cc2O)cs1	1%	-10%	-25%	21µM*	-7%	21µM*
